# Values without a mark were called inactive.
# System: TDF
# Test: H1.0 immunofluorescence intensity relative to DMSO (% of DMSO); higher = stronger H1.0 induction, active = 120 or more
# Conditions: concentration: 10 µM; 24 h
# Procedure, shortened: (§1)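 Six fields per well were imaged at ×10 after the cells were fixed in 3.7% formaldehyde and stained with a rabbit anti-H1.0 antibody, an AlexaFluor 647 secondary and DAPI. The HCC1569 and TDF cells had been plated at 800 per well in 384-well plates (RPMI, 10% FBS) and treated in triplicate with compounds at 10 µM for 24 h at 37 °C. The values are the median of replicates of H1.0 nuclear intensity or cell number, as percent of the plate control. Smoothing for positional effects was applied to HCC1569 data.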
# 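Also: TDF is a line of transformed human dermal fibroblasts of mesenchymal origin.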
row,Compound,H1.0 immunofluorescence intensity
1,CC(=O)N1CCN(C(=O)/C=C/c2ccc(Sc3ccccc3C(C)C)c([N+](=O)[O-])c2)CC1,103
2,Br.CN1CCc2c(cc(O)c(O)c2Cl)C(c2cccc(Cl)c2)C1 (stereo unspecified),91.9
3,CC(=O)O.CN=C(N)NCCCC(N)C(=O)O [NG-Monomethyl-L-arginine acetate],95.6
4,N[C@H](C(=O)O)c1cccc(O)c1 [(S)-3-Hydroxyphenylglycine],102
5,CC(C)NNC(=O)c1ccncc1.O=P(O)(O)O [Iproniazid phosphate],93.8
6,O=C(O)C=CC(=O)O.c1cnc(N2CCN(Cc3ccc4c(c3)OCO4)CC2)nc1 [Piribedil maleate],93.8
7,COC(=O)c1c(C)[nH]c(C)c1C(=O)c1ccccc1Cc1ccccc1,92.3
8,CCC(C(=O)C(C)C(O)C(C)CCc1ccc(C)c(O)c1C(=O)[O-])C1OC(CC)(C2CCC(O)(CC)C(C)O2)CC1C.[Na+] (stereo unspecified) [Lasalocid A],105
9,CC(=O)OCC1=C(C(=O)[O-])N2C(=O)C(NC(=O)Cc3cccs3)C2SC1.[Na+] (stereo unspecified) [Cephalothin sodium],89.4

# System: HCC1569
# Test: H1.0 immunofluorescence intensity relative to DMSO (% of DMSO); higher = stronger H1.0 induction, active = 140 or more
# Conditions: concentration: 10 µM; 24 h
# Procedure, shortened: as §1
row,Compound,H1.0 immunofluorescence intensity
1,CCc1nc(-c2cccc(C)c2)c(-c2ccnc(NC(=O)c3ccccc3)c2)s1,120
2,CC1(C)C=Cc2c(ccc3c2OC[C@@H](c2ccc(O)cc2O)C3)O1,109
3,O=C(Nc1ccccc1)c1cc([N+](=O)[O-])ccc1Cl,97.9
4,COC1C=COC2(C)Oc3c(C)c(O)c4c(O)c(cc([O-])c4c3C2=O)NC(=O)C(C)=CC=CC(C)C(O)C(C)C(O)C(C)C(OC(C)=O)C1C.[Na+] (stereo unspecified),97.5
5,CC1=C(CC(=O)O)c2cc(F)ccc2C1=Cc1ccc(S(C)(=O)=O)cc1 [Sulindac sulfone],103
6,COc1ccc2c(c1)c(CC(=O)O)c(C)n2Cc1ccc(F)cc1 [1-(4-Fluorobenzyl)-5-methoxy-2-methylindole-3-acetic acid],85.5
7,CCC1C(=O)OCC1Cc1cncn1C.O=[N+]([O-])O (stereo unspecified) [Pilocarpine nitrate],107
8,CN(C)CCCOC1C(C(O)CO)OC2OC(C)(C)OC21.Cl (stereo unspecified) [Amiprilose hydrochloride],91.5
9,O=C(O)CCCc1c[nH]c2ccccc12 [Indole-3-butyric acid],86.6
10,C=C1CCC(O)CC1=CC=C1CCCC2(C)C1CCC2C(C)CCCC(C)(C)O (stereo unspecified) [Calcifediol],120
11,CNC(=O)c1ccccc1Sc1ccc2c(C=Cc3ccccn3)n[nH]c2c1 [Axitinib],134
12,O=C1CC(c2ccc(O)c(O)c2)Oc2cc(OC3OC(CO)C(O)C(O)C3O)cc(O)c21 (stereo unspecified) [Eriodictyol-7-O-glucoside],89.3
13,OC1CCN2Cc3ccccc3N=C12 (stereo unspecified) [Vasicine],89.7
14,O=C1NC(=O)c2c1c(-c1ccccc1)cc1[nH]c3ccc(O)cc3c21,91.4
15,CCCCCCCCC=CCCCCCCCCCCCCCC(=O)O [15(Z)-Tetracosenoic acid],99.1
16,CC1=NS(=O)(=O)c2cc(Cl)ccc2N1 [Diazoxide],101
17,O=C1Cc2c([nH]c3ccc(Br)cc23)-c2ccccc2N1 [Kenpaulone],83.4
18,"CC(C)(C)C1(O)CCN2CC3c4ccccc4CCc4cccc(c43)C2C1.Cl (single isomer, unassigned; (+)) [(+)-Butaclamol hydrochloride]",251 (active)
19,Cc1cc(C)c(C=C2C(=O)Nc3ccccc32)[nH]1 [VEGF Receptor 2 Kinase Inhibitor III],108
20,NC(N)=NCc1cccc(I)c1.NC(N)=NCc1cccc(I)c1.O=S(=O)(O)O [m-Iodobenzylguanidine hemisulfate],98.4
21,CCCCCCCCCCOCCC(=O)O [4-Oxatetradecanoic acid],103
22,O=C(CCCc1ccc(-c2ccccc2F)cc1)Nc1ccc(O)cc1 [MK2a Inhibitor],129
